According to PubChem BioAssay AID774 (SRMLSC, 2007):
Among all 65,000 compounds or so, about 15 (0.02%) were called active.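 The calls were made as follows: active = single-dose screening hits from any of four coupled enzyme assays that gave an IC50 when retested across doses; inconclusive = no clear call, values can overlap the other calls; inactive = the rest.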 The list is a sample of the results.

Assay: NADH-endpoint coupling enzyme inhibition profiling – biochemical, MLSMR library, artefact control, profiling panel (AID 774);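 also: the DPM-DC format reads NADH fluorescence rather than 340 nm absorbance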
Settings: coupled PK/LDH NADH assays, four targets; at 10 µM; hits give high values

inhibition, inactive:
COc1cc(OC)cc(C(=O)Nc2ccc(-c3nc4ccccc4o3)c(O)c2)c1 9%
CC1(C)C(=O)Nc2ccccc2N1C(=O)COC(=O)Cn1cnc2ccccc2c1=O 11%
CC1CCCCC1NC(=O)CCS(=O)(=O)c1cccc2nonc12 (configuration not stated) 2%
c1csc(CN2CCN(Cc3cccs3)C2c2cccs2)c1 5%
O=C(CSc1nnc(Cc2ccccc2)n1-c1ccccc1)N1CCOCC1 5%
CCc1c(O)nc(SCC(=O)N2CCCCC2)n(-c2ccccc2C)c1=O 11%
O=C(NC1CCN(Cc2ccccc2)CC1)c1ccccc1F 1%
Cc1ccc(NC(=O)c2cc(-c3ccc(C)o3)nc3ccccc23)nc1 5%
CCOC(=O)C1CCN(C(=O)Cc2c(C(=O)O)[nH]c3ccccc23)CC1 1%
Cc1ccn2cc(C(=O)NC3CCN(Cc4ccccc4)CC3)nc2c1 4%
CC1Cc2ccccc2N1C(=O)CSc1nc2ccccc2o1 (configuration not stated) 4%
COC(=O)CN(c1cccc(C(C)=O)c1)S(C)(=O)=O 6%
C[N+](C)(C)CCOP(=O)([O-])OC[C@H](O)CO 2%
COc1ccc(OC)c(C(=O)c2coc3ccc(OC)cc23)c1 0%
Cc1cc(C)nc(NC2=NCC(=O)N2c2ccc(Cl)cc2)n1 2%
Nc1ccc(-n2nncc2-c2ccco2)cc1 3%
CCOC(=O)CSc1nnc(CNC(=O)c2ccco2)n1-c1ccc(F)cc1 5%
CCOC(=O)C1C(=O)NC(N2CCN(c3ccccc3)CC2)=NC1c1ccco1 (configuration not stated) 7%
O=C(O)C1CCCN1S(=O)(=O)c1ccc2c(c1)CCC2 (configuration not stated) 8%
CNC(=O)n1ccc(C(=O)N2CCCCC2)n1 2%
Cc1ccc(-c2ccc(=O)n(CC(=O)NCCCN3CCCCC3)n2)cc1 8%
CN(Cc1ccccc1)c1nc2c(c(=O)[nH]c(=O)n2C)n1CCSc1nc2ccccc2[nH]1 4%
COC(=O)C(C)N(C#N)c1nc(C)nc(C)n1 (configuration not stated) 9%
CCOc1ccc(NC(=O)Nc2ccc(N(C)C(C)=O)cc2)cc1 4%
CC(c1ccco1)N(C(=O)c1ccc(S(=O)(=O)N2CCCCC2)cc1)c1ccccn1 (configuration not stated) 1%
Cc1ccc(-c2nc(COC(=O)c3c(C)noc3C)cs2)cc1 7%
COc1ccc(OCc2cccc(C(=O)N3CCCC3)c2)cc1 9%
CCOC(=O)N1CCN(C(=O)c2ccc(CN(c3ccc(C)c(C)c3)S(C)(=O)=O)cc2)CC1 2%
CCOC(=O)N1CCN(C(=O)COc2ccc(Br)cc2)CC1 5%
COc1ccccc1C(=O)N1CCN=C1SCc1cccnc1 2%
Cn1c(=O)[nH]c(=O)c2c1nc(CN(Cc1ccccc1)Cc1ccccc1)n2CCN1CCOCC1 0%
CCOC(=O)c1nnn(-c2nc(OC)nc(N(C)C)n2)c1-c1ccccc1 6%
O=C(CSc1nc2ccccc2o1)N1CCN(c2ccc(Cl)cc2)CC1 3%
CCOC(=O)N1CCN(C(=O)CN(C2CCCCC2)S(C)(=O)=O)CC1 3%
O=C(C1CCN(CC2CCCCC2)CC1)N1CCCC1 17%
O=C(CS(=O)(=O)c1cn(Cc2ccc(Cl)cc2)c2ccccc12)N1CCOCC1 1%
CC1CN(c2cc(=O)n(-c3cccc(Br)c3)c(=O)[nH]2)CC(C)O1 (configuration not stated) 2%
OC(COc1cccc(OCC(O)CN2CCCC2)c1)CN1CCCC1 (configuration not stated) 3%
COc1ccc(C2CC(c3ccc(C)cc3)Nc3nc(N)nn32)cc1 (configuration not stated) 1%
CCOc1ccc(-c2nnn(CC(=O)N3CCN(c4ccc(F)cc4)CC3)n2)cc1OCC 1%
COc1ccccc1Cc1nc(-c2ccc(C)cc2)no1 1%
Cc1cc(=O)[nH]c(=S)[nH]1 0%
COc1ccccc1C1/C(=C(/O)c2ccc(OC(C)C)cc2)C(=O)C(=O)N1c1cc(C)on1 (configuration not stated) 5%
OCCCNC(c1ccccc1)c1ccc(O)cc1 (configuration not stated) 6%
Cc1cc(C(F)(F)F)nn1CC(=O)N1CCCC1 2%
CCOC(=O)Cn1c(SC)nc2sc3c(c2c1=O)CC(C)(C)OC3 4%
COCCNC(=O)c1ccccc1-c1nc(-c2ccccc2Cl)no1 4%
Cc1nc(CNS(=O)(=O)c2cccnc2)cs1 5%
Cc1cc(C)nc(N(C#N)CC(=O)Nc2ccccc2)n1 7%
COc1ccc(-c2noc(CN(C)S(=O)(=O)c3ccc(C)cc3)n2)cc1 6%
CN1CCN(S(=O)(=O)c2ccc(NC(=O)c3ccco3)cc2)CC1 2%
CCOc1ccc(CN(Cc2ccco2)C(c2cccs2)c2nnnn2C(C)(C)C)cc1 (configuration not stated) 1%
CCOC(=O)c1ccc(N2C(=O)CC(N3CC(C)OC(C)C3)C2=O)cc1 (configuration not stated) 3%
CC(=O)Nc1ccc(S(=O)(=O)N2CCN(C3CCCCCCC3)CC2)cc1 6%
CC(C)(C)c1ccc(C(=O)NCCC(=O)NCc2ccco2)cc1 6%
CCSC1(SCC)N=C(N)C2(C#N)C(c3ccccc3)NC(C)=CC12C#N (configuration not stated) 1%
COc1ccccc1-n1nnnc1S(=O)(=O)Cc1ccc(Cl)cc1 5%
Cc1noc(C)c1S(=O)(=O)N(CC(=O)Nc1ccc2c(c1)OCCO2)c1ccc(C(C)C)cc1 8%
CCCCOC(=O)c1[nH]c(C)c(C(=O)OC)c1C 1%
CC(Oc1ccc(Cl)cc1)C(=O)Nc1ncccn1 (configuration not stated) 5%
Cc1noc(C)c1CSc1nc2cc(S(=O)(=O)N3CCOCC3)ccc2o1 4%
O=C1CCC(=O)N1CCOP1(=O)COc2ccccc2OC1 4%
O=C(NCc1ccc2c(c1)OCO2)c1cc2c(s1)CS(=O)(=O)C2 6%
CCCOP(=O)(c1ccc(N(C)C)cc1)C(O)c1cc(OC)c(OC)c(OC)c1 (configuration not stated) 2%
CSc1nc(C)nc2c1c(=O)n(C)c(=O)n2C 5%
Cc1nc(NCc2ccccc2)c(C(N)=O)c2c1COC(C)(C)C2 11%
CCN(CC)CCNC(=O)C1c2ccccc2C(=O)N(C)C1c1cn(C)c2ccccc12 (configuration not stated) 6%
CCOc1cc(C(=O)N2CCc3cc(OC)c(OC)cc3C2)ccc1OC(F)F 7%
Cc1cc(N2CCCC2)n2nc(C)c(-c3ccccc3)c2n1 8%
CSCCC(NC(N)=O)C(=O)N(C)CC(=O)Nc1ccc(C)cc1 (configuration not stated) 8%
CC(NCCO)C(=O)C12CC3CC(CC(C3)C1)C2 (configuration not stated) 4%
O=P(O)(CP(=O)(c1ccccc1)c1ccccc1)c1ccccc1 6%
COC(=O)c1cc(NC(=O)CN2CCC(C(N)=O)(N3CCCCC3)CC2)cc(C(=O)OC)c1 4%
ON=C1/C(=N\O)CC2(C/C1=N/O)OCCO2 2%
CCc1ccccc1NC(=O)CSc1nnc([C@@H](NC(=O)OC(C)(C)C)C(C)CC)o1 (some centres not stated) 5%
COc1ccc(-n2ncc3c(N4CCc5ccccc54)ncnc32)cc1 6%
CCOc1ccc(S(=O)(=O)N(CC(=O)O)c2ccccc2)cc1 1%
CCOc1cccc(NC(=O)CC#N)c1 6%
COC(=O)c1sccc1NC(=O)c1csc2c1CCCC2 5%
CCOC(=O)CNC(=O)CSc1nnc(COc2ccc(Cl)cc2)n1CC 8%
N#Cc1ccc(OCCN2C(=O)NC3(CCSC3)C2=O)cc1 (configuration not stated) 14%
CS(=O)(=O)N(Cc1nc2sc3c(c2c(=O)[nH]1)CCCC3)C1CCCCC1 3%
CCn1nc(NC(=O)c2ccco2)c2cc3ccc(C)cc3nc21 9%
N#CC(C(=O)c1ccc(S(=O)(=O)N2CCCCCC2)cc1)c1nc2ccccc2[nH]1 (configuration not stated) 8%
CC(=O)N(Cc1cccs1)C1CCOC(C)(C)C1 (configuration not stated) 5%
CCn1c(NCCc2ccc(OC)c(OC)c2)nc2c1c(=O)n(C)c(=O)n2C 7%
Nc1nc(SCCOc2ccccc2)n[nH]1 1%
N#C/C=C\Oc1ccc(Cl)cc1N 7%
Cc1nnc(NC(=O)CSc2nccn2-c2cccc(C)c2C)s1 5%
O=C(NCc1ccco1)c1cc2sccc2n1Cc1ccc(F)cc1 5%
CCOc1ccc(-c2cn(S(=O)(=O)c3cccc4nsnc34)nc2N)cc1 5%
O=C(CCn1c(=O)[nH]c2ccccc2c1=O)NCCCN1CCN(c2cccc(Cl)c2)CC1 1%
CC1=CC(C)(C)N(C(=O)CSc2nccn2C)c2cc(C)ccc21 0%
O=C(O)CCSc1nnc(-c2ccccc2)n1-c1ccccc1 4%
CSc1nnc(CNC(=O)c2ccccc2)n1-c1ccc(F)cc1 0%
CC(NC(=O)Nc1ccccc1)c1ccccc1 (configuration not stated) 10%
CC(=O)c1cc(C#N)c(SCC(=O)C(C)(C)C)nc1C 1%
COc1cccc(NC(=O)Nc2nnc(N3CCCCC3C)s2)c1 (configuration not stated) 7%
CCCn1cc(SCC(N)=O)c2ccccc21 1%
COc1ccc(S(=O)(=O)N2CCC(C(=O)N3CCc4ccccc4C3)CC2)cc1OC 2%
CCOC(=O)N1CCC(O)(c2cc(C)c(C)cc2C)CC1 3%
O=C(CNS(=O)(=O)c1ccc(Br)s1)NCc1ccc2c(c1)OCO2 5%
